# Test results: ChEMBL document CHEMBL3988442, “University of Dundee, Small-Polar-MMV Screening Library” (2021)
# For some of these results: Entries with a potency or affinity are not part of this list.
# How the values were obtained:
# Design in all cases: scale not given: direction of the effect not stated beside the values
# [1] = molecular target: Protein translocase subunit SecA (Escherichia coli (strain K12)) (UniProt P10408); experiment: Assay to Identify E. coli SecA ATPase Inhibitors; assay type: functional; settings: 30 µM
# [2] = molecular target: T1, Ubiquitin-activating enzyme e1, putative (Leishmania donovani (strain BPK282A1)) (UniProt E9BSI1); experiment: Leishmania donovani Ubiquitin Activating Enzyme (LdE1); assay type: functional; settings: 30 µM
# T1 sequence (whole entry): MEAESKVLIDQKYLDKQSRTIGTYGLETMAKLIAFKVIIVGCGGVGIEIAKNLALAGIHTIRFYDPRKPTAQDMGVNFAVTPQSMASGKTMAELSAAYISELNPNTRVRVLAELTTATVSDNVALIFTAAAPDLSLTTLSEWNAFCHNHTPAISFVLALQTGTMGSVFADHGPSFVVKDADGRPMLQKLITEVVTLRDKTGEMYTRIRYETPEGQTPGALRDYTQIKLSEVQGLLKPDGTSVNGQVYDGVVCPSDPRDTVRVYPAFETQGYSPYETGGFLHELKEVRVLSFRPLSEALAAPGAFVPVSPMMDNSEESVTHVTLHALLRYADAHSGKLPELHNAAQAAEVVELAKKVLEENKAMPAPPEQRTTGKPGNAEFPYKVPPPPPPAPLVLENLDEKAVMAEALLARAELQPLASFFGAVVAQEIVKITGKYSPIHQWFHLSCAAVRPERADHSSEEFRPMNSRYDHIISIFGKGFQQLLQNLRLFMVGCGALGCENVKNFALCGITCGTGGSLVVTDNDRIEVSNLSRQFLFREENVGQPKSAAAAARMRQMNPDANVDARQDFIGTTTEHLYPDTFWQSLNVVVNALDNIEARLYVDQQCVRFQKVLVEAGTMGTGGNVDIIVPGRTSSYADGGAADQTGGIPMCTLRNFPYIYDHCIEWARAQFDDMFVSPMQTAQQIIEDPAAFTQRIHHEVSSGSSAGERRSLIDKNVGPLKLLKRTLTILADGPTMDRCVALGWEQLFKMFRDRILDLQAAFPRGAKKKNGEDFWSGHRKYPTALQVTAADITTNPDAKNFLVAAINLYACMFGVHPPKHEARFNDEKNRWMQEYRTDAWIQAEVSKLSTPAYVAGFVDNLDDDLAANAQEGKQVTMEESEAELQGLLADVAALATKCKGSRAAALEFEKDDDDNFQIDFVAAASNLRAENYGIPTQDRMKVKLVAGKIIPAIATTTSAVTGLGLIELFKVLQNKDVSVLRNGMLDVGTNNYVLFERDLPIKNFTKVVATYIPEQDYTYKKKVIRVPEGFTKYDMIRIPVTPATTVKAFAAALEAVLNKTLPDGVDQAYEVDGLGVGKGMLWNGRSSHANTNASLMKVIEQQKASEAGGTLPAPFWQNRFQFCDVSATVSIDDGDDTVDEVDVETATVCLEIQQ
# [3] = molecular target: AMP-activated protein kinase, AMPK (Homo sapiens) (UniProt P54646+O43741+P54619+Q9UGJ0+Q9Y478+Q13131+Q9UGI9); experiment: AMP-dependent Kinase enzyme assay. An in vitro enzyme assay that detects ADP turnover that is directly proportional to AMPK activity. This uses naive AMPK that is activated during the assay with MK-8722; assay type: functional; settings: 30 µM
# [4] = molecular target: Sialic acid-binding Ig-like lectin 9 (Homo sapiens) (UniProt Q9Y336); experiment: Hs-Siglec9 ALPHAscreen SOP 20170721; settings: 10 µM
# Trypanosoma cruzi = experiment: Trypanosoma cruzi phosphomannomutase and mannose-1-phosphate guanylyltransferase assay; assay type: functional; settings: 10 µM
# [5] = molecular target: T2, Arginase-2, mitochondrial (Homo sapiens) (UniProt P78540); experiment: in vitro enzyme assay to detect the production of urea directly proportional to the activity of Arginase II; assay type: functional; settings: 33.3 µM; further: in the data most compounds retested in dose-response had high values
# T2 sequence (whole entry): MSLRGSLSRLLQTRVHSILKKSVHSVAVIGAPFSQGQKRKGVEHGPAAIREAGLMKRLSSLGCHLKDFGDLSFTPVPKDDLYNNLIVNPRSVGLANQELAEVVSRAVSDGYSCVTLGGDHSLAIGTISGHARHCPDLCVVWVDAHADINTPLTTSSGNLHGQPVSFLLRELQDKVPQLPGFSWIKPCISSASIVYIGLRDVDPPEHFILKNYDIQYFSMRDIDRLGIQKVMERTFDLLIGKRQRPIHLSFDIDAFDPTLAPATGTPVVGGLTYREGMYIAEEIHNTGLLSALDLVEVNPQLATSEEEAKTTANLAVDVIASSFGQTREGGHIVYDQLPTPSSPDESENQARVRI
# [6] = molecular target: T3, Proteasome subunit beta (Trypanosoma cruzi) (UniProt O96673); experiment: Trypanosoma cruzi proteasome chymotrypsin-like activity (TcProtChymo) assay.; further: in the data most compounds retested in dose-response had high values; assay type: functional; settings: 9.37 µM
# T3 sequence (whole entry): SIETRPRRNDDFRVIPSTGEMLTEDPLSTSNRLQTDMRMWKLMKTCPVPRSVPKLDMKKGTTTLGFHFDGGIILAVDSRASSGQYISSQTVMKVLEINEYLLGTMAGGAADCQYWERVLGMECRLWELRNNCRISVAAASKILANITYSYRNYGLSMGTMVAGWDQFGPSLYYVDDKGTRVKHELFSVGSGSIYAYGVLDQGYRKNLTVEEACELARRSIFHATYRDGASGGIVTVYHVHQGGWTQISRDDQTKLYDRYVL
# Homo sapiens = species on record: Homo sapiens; experiment: To identify inhibition of the IFN signalling (Jak-Stat) pathway via expression of an eGFP reporter gene under the control of an IFN-stimulated response element (ISRE) containing MxA promoter.; assay type: functional; settings: 30 µM
# [7] = molecular target: T4, Tyrosyl-tRNA synthetase, putative (Trypanosoma cruzi (strain CL Brener)) (UniProt Q4DSP6); experiment: Trypanosoma cruzi tyrosyl tRNA synthetase (TcYRS) _High Tyrosine SOP; assay type: functional; settings: 30 µM; further: in the data most compounds retested in dose-response had high values
# T4 sequence (whole entry): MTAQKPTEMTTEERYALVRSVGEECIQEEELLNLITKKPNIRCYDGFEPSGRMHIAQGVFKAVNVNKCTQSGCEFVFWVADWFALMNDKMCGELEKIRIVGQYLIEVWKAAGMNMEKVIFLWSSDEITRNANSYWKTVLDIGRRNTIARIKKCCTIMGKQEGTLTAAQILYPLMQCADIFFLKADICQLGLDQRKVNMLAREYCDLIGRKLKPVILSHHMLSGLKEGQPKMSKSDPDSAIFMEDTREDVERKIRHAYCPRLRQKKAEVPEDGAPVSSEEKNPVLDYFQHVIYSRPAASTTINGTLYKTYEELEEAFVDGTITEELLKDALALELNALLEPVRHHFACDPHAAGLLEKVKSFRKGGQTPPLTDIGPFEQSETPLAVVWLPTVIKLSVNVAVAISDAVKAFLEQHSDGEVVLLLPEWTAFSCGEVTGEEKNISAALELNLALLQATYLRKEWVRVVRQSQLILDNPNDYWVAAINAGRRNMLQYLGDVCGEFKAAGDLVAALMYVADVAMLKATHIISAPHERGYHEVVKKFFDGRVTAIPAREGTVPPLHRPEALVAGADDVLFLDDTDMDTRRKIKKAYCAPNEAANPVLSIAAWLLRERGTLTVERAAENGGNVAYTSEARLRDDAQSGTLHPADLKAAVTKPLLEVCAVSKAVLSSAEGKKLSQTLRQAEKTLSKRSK
# [8] = molecular target: T4, Tyrosyl-tRNA synthetase, putative (Trypanosoma cruzi (strain CL Brener)); experiment: Trypanosoma cruzi tyrosyl tRNA synthetase (TcYRS) SOP; assay type: functional; settings: 30 µM
# [9] = molecular target: Chromo domain-containing protein 1 (Saccharomyces cerevisiae (strain ATCC 204508 / S288c) (Baker's yeast)) (UniProt P32657); experiment: ScCHD-1 Enzyme Inhibition Assay; assay type: functional; settings: 30 µM; further: in the data most compounds retested in dose-response had high values
# Chromo domain-containing protein 1 (Saccharomyces cerevisiae (strain ATCC 204508 / S288c) (Baker's yeast)), sequence (P32657 whole entry, the tested form may be a part): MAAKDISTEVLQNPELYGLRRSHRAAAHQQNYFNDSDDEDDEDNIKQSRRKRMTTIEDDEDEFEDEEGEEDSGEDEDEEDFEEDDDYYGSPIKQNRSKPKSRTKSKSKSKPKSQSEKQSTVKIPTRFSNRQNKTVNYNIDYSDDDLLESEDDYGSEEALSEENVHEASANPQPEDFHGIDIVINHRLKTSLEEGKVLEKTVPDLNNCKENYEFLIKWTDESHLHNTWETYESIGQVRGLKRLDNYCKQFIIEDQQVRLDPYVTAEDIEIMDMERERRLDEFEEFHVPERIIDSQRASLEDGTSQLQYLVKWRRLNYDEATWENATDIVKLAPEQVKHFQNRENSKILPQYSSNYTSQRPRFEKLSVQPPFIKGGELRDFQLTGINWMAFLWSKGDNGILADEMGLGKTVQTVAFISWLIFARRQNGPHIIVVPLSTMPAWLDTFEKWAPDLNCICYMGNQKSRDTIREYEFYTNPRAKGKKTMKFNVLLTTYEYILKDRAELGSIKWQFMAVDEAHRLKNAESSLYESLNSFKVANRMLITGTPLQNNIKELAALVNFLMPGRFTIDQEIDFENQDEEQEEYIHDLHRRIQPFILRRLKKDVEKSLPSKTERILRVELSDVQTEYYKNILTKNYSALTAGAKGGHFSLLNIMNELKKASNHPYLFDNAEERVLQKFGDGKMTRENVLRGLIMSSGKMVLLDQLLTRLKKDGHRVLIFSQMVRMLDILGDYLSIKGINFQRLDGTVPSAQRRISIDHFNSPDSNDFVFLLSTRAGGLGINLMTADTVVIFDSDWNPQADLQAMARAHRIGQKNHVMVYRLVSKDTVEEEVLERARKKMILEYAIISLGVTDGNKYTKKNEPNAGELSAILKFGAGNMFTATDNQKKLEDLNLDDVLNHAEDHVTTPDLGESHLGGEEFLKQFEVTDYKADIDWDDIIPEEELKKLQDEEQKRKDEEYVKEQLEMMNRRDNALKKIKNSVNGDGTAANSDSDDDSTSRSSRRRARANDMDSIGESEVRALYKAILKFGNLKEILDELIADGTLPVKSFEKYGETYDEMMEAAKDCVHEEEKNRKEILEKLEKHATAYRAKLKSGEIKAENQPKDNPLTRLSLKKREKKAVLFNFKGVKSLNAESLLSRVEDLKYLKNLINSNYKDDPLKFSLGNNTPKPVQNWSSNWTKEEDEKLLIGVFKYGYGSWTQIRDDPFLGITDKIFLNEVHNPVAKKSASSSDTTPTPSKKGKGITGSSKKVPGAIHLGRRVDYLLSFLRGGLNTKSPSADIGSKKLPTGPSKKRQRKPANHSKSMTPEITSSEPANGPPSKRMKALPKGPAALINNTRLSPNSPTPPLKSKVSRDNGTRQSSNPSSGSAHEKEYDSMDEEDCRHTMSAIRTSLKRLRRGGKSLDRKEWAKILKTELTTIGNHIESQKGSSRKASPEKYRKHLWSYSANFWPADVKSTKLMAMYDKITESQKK
# Sialic acid-binding Ig-like lectin 9 (Homo sapiens), sequence (Q9Y336 whole entry): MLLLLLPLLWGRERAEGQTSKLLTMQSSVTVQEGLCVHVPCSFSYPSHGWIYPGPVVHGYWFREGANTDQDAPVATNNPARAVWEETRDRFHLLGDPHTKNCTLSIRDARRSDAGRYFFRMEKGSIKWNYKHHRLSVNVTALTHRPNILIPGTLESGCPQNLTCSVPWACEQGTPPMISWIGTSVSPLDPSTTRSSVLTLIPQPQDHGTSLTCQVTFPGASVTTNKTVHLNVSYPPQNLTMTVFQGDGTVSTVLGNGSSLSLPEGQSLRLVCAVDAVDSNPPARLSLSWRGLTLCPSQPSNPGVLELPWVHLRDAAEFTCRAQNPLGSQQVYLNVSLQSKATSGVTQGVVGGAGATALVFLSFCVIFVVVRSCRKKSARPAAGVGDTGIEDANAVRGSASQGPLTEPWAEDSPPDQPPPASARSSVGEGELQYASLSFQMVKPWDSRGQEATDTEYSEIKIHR
# Protein translocase subunit SecA (Escherichia coli (strain K12)), sequence (P10408 whole entry): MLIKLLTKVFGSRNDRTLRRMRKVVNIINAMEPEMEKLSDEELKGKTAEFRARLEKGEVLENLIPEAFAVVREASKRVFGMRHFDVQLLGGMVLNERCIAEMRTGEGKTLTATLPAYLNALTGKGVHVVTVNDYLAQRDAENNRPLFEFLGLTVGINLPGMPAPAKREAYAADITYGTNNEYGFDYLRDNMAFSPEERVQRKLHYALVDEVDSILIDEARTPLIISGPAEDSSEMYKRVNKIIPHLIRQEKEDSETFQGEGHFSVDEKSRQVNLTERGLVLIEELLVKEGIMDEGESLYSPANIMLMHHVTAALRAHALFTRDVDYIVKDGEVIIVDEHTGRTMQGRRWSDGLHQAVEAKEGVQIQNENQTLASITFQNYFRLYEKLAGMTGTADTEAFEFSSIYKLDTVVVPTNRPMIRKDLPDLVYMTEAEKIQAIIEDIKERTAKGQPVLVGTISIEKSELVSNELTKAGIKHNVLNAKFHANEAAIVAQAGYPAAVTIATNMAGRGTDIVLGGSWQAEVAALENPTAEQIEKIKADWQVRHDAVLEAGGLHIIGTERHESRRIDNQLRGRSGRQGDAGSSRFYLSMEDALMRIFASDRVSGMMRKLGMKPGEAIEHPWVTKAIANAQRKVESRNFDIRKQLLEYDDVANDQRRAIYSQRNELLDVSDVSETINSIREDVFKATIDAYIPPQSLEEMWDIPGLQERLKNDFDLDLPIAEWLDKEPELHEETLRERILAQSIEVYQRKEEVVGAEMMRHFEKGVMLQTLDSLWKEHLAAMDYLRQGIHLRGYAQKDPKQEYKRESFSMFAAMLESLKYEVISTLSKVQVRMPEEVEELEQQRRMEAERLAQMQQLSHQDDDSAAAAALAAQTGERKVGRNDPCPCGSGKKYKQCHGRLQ
smiles,measurement,setting,value
CC(C)c1nn(C)c(N(C)C)c1CNCc1cccc(CN(C)C)c1,Percent Effect,[1],-1.46%
same,Percent Effect,[2],18.4%
same,Percent Effect,[3],-8.3%
same,Percent Effect,[4],3.17%
same,Percent Effect,Trypanosoma cruzi,-7.94%
same,Percent Effect,[5],3.6%
same,Percent Effect,[6],3.81%
same,Percent Effect,Homo sapiens,2.21%
same,Percent Effect,[7],8.37%
same,Percent Effect,[8],18.5%
same,Percent Effect,[9],-4.8%
Cc1ncc(CNC(=O)CCc2cccc(F)c2)c(C2CCCN2C)n1 (stereo unspecified),Percent Effect,[1],-7.92%
same,Percent Effect,[2],9.46%
same,Percent Effect,[3],-0.703%
same,Percent Effect,[4],1.74%
same,Percent Effect,Trypanosoma cruzi,0.988%
same,Percent Effect,[5],-3.94%
same,Percent Effect,[6],5.15%
same,Percent Effect,Homo sapiens,2.42%
same,Percent Effect,[7],2.15%
same,Percent Effect,[8],9.09%
same,Percent Effect,[9],-19.1%
COCCN1C[C@H]2[C@@H](C1)N(Cc1ccc(C)o1)CC[C@H]2OC,Percent Effect,[1],-2.85%
same,Percent Effect,[2],-30.1%
same,Percent Effect,[3],-5.66%
same,Percent Effect,[4],7.25%
same,Percent Effect,Trypanosoma cruzi,6.94%
same,Percent Effect,[5],-3.19%
same,Percent Effect,[6],14.3%
same,Percent Effect,Homo sapiens,0.524%
same,Percent Effect,[7],8.33%
same,Percent Effect,[8],6.17%
same,Percent Effect,[9],-11.5%
O=C(c1nn(-c2ccccc2F)cc1O)N1CCCC1,Percent Effect,[1],-5%
same,Percent Effect,[2],-10.8%
same,Percent Effect,[3],-2.23%
same,Percent Effect,[4],3.15%
same,Percent Effect,Trypanosoma cruzi,-3.62%
same,Percent Effect,[5],-0.185%
same,Percent Effect,[6],-6.1%
same,Percent Effect,Homo sapiens,5.03%
same,Percent Effect,[7],-6.93%
same,Percent Effect,[8],-8.54%
same,Percent Effect,[9],4.21%
Cc1cc(C)n(CC2CN(CC(=O)Nc3nncs3)CCO2)n1 (stereo unspecified),Percent Effect,[1],-3.97%
same,Percent Effect,[2],15.6%
same,Percent Effect,[3],1.37%
same,Percent Effect,[4],0.371%
same,Percent Effect,Trypanosoma cruzi,-6.37%
same,Percent Effect,[5],3.2%
same,Percent Effect,[6],-4.05%
same,Percent Effect,Homo sapiens,26.9%
same,Percent Effect,[7],6.8%
same,Percent Effect,[8],12.2%
same,Percent Effect,[9],-2.27%
COCC(c1cccc(C(F)(F)F)c1)N(C)C(=O)c1cc(C)no1 (stereo unspecified),Percent Effect,[1],-0.889%
same,Percent Effect,[2],13.2%
same,Percent Effect,[3],1.05%
same,Percent Effect,[4],-2.93%
same,Percent Effect,Trypanosoma cruzi,0.564%
same,Percent Effect,[5],4.98%
same,Percent Effect,[6],6.68%
same,Percent Effect,Homo sapiens,10.2%
same,Percent Effect,[7],1.47%
same,Percent Effect,[8],19.5%
same,Percent Effect,[9],-12.2%
COc1ccc(CN(C)C(=O)NCc2c(C)cc(C)[nH]c2=O)cc1,Percent Effect,[1],-4.97%
same,Percent Effect,[2],15.8%
same,Percent Effect,[3],-2.27%
same,Percent Effect,[4],-2.15%
same,Percent Effect,Trypanosoma cruzi,-0.84%
same,Percent Effect,[5],1.08%
same,Percent Effect,[6],2.12%
same,Percent Effect,Homo sapiens,9.7%
same,Percent Effect,[7],3.45%
same,Percent Effect,[8],18.5%
same,Percent Effect,[9],-0.177%
Cc1cc(C(=O)NCc2ccccn2)no1,Percent Effect,[1],0.824%
same,Percent Effect,[2],2.7%
same,Percent Effect,[3],-14.1%
same,Percent Effect,[4],-0.919%
same,Percent Effect,Trypanosoma cruzi,2.92%
same,Percent Effect,[5],-3.21%
same,Percent Effect,[6],6.49%
same,Percent Effect,Homo sapiens,7.17%
same,Percent Effect,[7],3.45%
same,Percent Effect,[8],-63%
same,Percent Effect,[9],0.179%
COc1ccc(C2=CCN(C(=O)CN(C)Cc3ccoc3)CC2)cc1,Percent Effect,[1],-6.75%
same,Percent Effect,[2],7.59%
same,Percent Effect,[3],-2.65%
same,Percent Effect,[4],5.81%
same,Percent Effect,Trypanosoma cruzi,11.6%
same,Percent Effect,[5],-5.32%
same,Percent Effect,[6],10.4%
same,Percent Effect,Homo sapiens,28.5%
same,Percent Effect,[7],8.37%
same,Percent Effect,[8],21.5%
same,Percent Effect,[9],-11.7%
Cn1cccc1C(CNC(=O)c1ccc(F)cc1F)N1CCCCCC1 (stereo unspecified),Percent Effect,[1],-3.52%
same,Percent Effect,[2],15.6%
same,Percent Effect,[3],-9.64%
same,Percent Effect,[4],-10.9%
same,Percent Effect,Trypanosoma cruzi,6.21%
same,Percent Effect,[5],-3.23%
same,Percent Effect,[6],17.9%
same,Percent Effect,Homo sapiens,11%
same,Percent Effect,[7],8.47%
same,Percent Effect,[8],21.8%
same,Percent Effect,[9],-12.6%
CCc1ccc(OCC(O)CN2CCC(O)CC2)cc1 (stereo unspecified),Percent Effect,[1],-6.44%
same,Percent Effect,[2],-2.6%
same,Percent Effect,[3],5.75%
same,Percent Effect,[4],-12.1%
same,Percent Effect,Trypanosoma cruzi,-4.21%
same,Percent Effect,[5],-1.05%
same,Percent Effect,[6],5.42%
same,Percent Effect,Homo sapiens,11.1%
same,Percent Effect,[7],-2.86%
same,Percent Effect,[8],0%
same,Percent Effect,[9],-19%
